# Measurements published in publication PMC8384837, “Expanding the binding specificity for RNA recognition by a PUF domain”.
# Target: PUM1 PUF domain R4-WSS (Homo sapiens, UniProt Q14671 828-1176, N971W;H972S;Q975S)
# Assay: yeast three-hybrid, YBZ-1, SC-Leu-His + 0.5 mM 3-AT, 4 days
# Settings: tags: N-Gal4 AD-HA kept; label: inside an RPR1-promoter hybrid RNA with tandem MS2 sites; ssRNA
# Procedure, shortened: (§1)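 Sequencing with Illumina followed PCR amplification of the repeat regions from transformants grown four days on SC-Leu (input) or SC-Leu-His + 0.5 mM 3-AT (selection). The transformants were strain YBZ-1 with a LexA–MS2 coat fusion and a HIS3 reporter, carrying Pumilio-1 PUF domain libraries and matching RNA elements. The interaction score is the log change in variant frequency from input to selection, computed in log2 with a pseudocount of 1 for absent variants.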
# Chain of PUM1 PUF domain R4-WSS (Q14671 828-1176 N971W/H972S/Q975S): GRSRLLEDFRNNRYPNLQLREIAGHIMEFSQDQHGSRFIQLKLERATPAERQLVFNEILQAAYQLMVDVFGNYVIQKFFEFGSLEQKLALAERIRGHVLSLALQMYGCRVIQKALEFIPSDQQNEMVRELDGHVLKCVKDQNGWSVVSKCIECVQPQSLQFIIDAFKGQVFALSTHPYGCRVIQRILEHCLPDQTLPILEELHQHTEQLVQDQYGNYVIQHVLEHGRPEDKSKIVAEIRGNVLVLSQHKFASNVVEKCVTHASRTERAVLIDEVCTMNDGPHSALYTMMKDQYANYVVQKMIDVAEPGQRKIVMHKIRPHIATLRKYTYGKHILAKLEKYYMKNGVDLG
row,Sequence,binding signal
1,GGCUAGAACUAGUGGAUCCCCCGGCGCCCGGCGGCUCGAGCCCGGGUAAGUGUAUAUAGUCUGCAUGCCGCCGGGCGCCAUGCCUGCAGGUCGACUCUAGAAAACAUG,4.4 log2 enrichment (interaction score)
2,GGCUAGAACUAGUGGAUCCCCCGGCGCCCGGCGGCUCGAGCCCGGGUAAGUGUAAAUAGUCUGCAUGCCGCCGGGCGCCAUGCCUGCAGGUCGACUCUAGAAAACAUG,2.27 log2 enrichment (interaction score)
3,GGCUAGAACUAGUGGAUCCCCCGGCGCCCGGCGGCUCGAGCCCGGGUAAGUGUACAUAGUCUGCAUGCCGCCGGGCGCCAUGCCUGCAGGUCGACUCUAGAAAACAUG,2 log2 enrichment (interaction score)

# Target: PUM1 PUF domain R5-RRI (Homo sapiens, UniProt Q14671 828-1176, C1007R;Q1011I)
# Sequence (Q14671 828-1176 C1007R/Q1011I): as the sequence (Q14671 828-1176 N971W/H972S/Q975S) above, with W144N, S145H, S148Q, C180R, Q184I counted along it
# Assay: as above
# Settings: tags: N-Gal4 AD-HA kept; label: inside an RPR1-promoter hybrid RNA with tandem MS2 sites; ssRNA
# Procedure, shortened: as §1
row,Sequence,binding signal
1,GGCUAGAACUAGUGGAUCCCCCGGCGCCCGGCGGCUCGAGCCCGGGUAAGUGUUAAUAGUCUGCAUGCCGCCGGGCGCCAUGCCUGCAGGUCGACUCUAGAAAACAUG,4.69 log2 enrichment (interaction score)
2,GGCUAGAACUAGUGGAUCCCCCGGCGCCCGGCGGCUCGAGCCCGGGUAAGUGUCAAUAGUCUGCAUGCCGCCGGGCGCCAUGCCUGCAGGUCGACUCUAGAAAACAUG,3.62 log2 enrichment (interaction score)
3,GGCUAGAACUAGUGGAUCCCCCGGCGCCCGGCGGCUCGAGCCCGGGUAAGUGUAAAUAGUCUGCAUGCCGCCGGGCGCCAUGCCUGCAGGUCGACUCUAGAAAACAUG,2.01 log2 enrichment (interaction score)

# Target: PUM1 PUF domain R1-RRQ (Homo sapiens, UniProt Q14671 828-1176, S863R)
# Sequence (Q14671 828-1176 S863R): as the sequence (Q14671 828-1176 N971W/H972S/Q975S) above, with S36R, W144N, S145H, S148Q counted along it
# Assay: as above
# Settings: tags: N-Gal4 AD-HA kept; label: inside an RPR1-promoter hybrid RNA with tandem MS2 sites; ssRNA
# Procedure, shortened: as §1
row,Sequence,binding signal
1,GGCUAGAACUAGUGGAUCCCCCGGCGCCCGGCGGCUCGAGCCCGGGUAAGUGUAAAUUGUCUGCAUGCCGCCGGGCGCCAUGCCUGCAGGUCGACUCUAGAAAACAUG,4.29 log2 enrichment (interaction score)
2,GGCUAGAACUAGUGGAUCCCCCGGCGCCCGGCGGCUCGAGCCCGGGUAAGUGUAAAUCGUCUGCAUGCCGCCGGGCGCCAUGCCUGCAGGUCGACUCUAGAAAACAUG,5.5 log2 enrichment (interaction score)
3,GGCUAGAACUAGUGGAUCCCCCGGCGCCCGGCGGCUCGAGCCCGGGUAAGUGUAAAUGGUCUGCAUGCCGCCGGGCGCCAUGCCUGCAGGUCGACUCUAGAAAACAUG,1.96 log2 enrichment (interaction score)

# Target: PUM1 PUF domain R5-QRR (Homo sapiens, UniProt Q14671 828-1176, C1007Q;Q1011R)
# Sequence (Q14671 828-1176 C1007Q/Q1011R): as the sequence (Q14671 828-1176 N971W/H972S/Q975S) above, with W144N, S145H, S148Q, C180Q, Q184R counted along it
# Assay: as above
# Settings: tags: N-Gal4 AD-HA kept; label: inside an RPR1-promoter hybrid RNA with tandem MS2 sites; ssRNA
# Procedure, shortened: as §1
row,Sequence,binding signal
1,GGCUAGAACUAGUGGAUCCCCCGGCGCCCGGCGGCUCGAGCCCGGGUAAGUGUUAAUAGUCUGCAUGCCGCCGGGCGCCAUGCCUGCAGGUCGACUCUAGAAAACAUG,4.36 log2 enrichment (interaction score)
2,GGCUAGAACUAGUGGAUCCCCCGGCGCCCGGCGGCUCGAGCCCGGGUAAGUGUCAAUAGUCUGCAUGCCGCCGGGCGCCAUGCCUGCAGGUCGACUCUAGAAAACAUG,6.46 log2 enrichment (interaction score)
3,GGCUAGAACUAGUGGAUCCCCCGGCGCCCGGCGGCUCGAGCCCGGGUAAGUGUAAAUAGUCUGCAUGCCGCCGGGCGCCAUGCCUGCAGGUCGACUCUAGAAAACAUG,1.74 log2 enrichment (interaction score)
4,GGCUAGAACUAGUGGAUCCCCCGGCGCCCGGCGGCUCGAGCCCGGGUAAGUGUGAAUAGUCUGCAUGCCGCCGGGCGCCAUGCCUGCAGGUCGACUCUAGAAAACAUG,3 log2 enrichment (interaction score)

# Target: PUM1 PUF domain R4-WAW (Homo sapiens, UniProt Q14671 828-1176, N971W;H972A;Q975W)
# Sequence (Q14671 828-1176 N971W/H972A/Q975W): as the sequence (Q14671 828-1176 N971W/H972S/Q975S) above, with S145A, S148W counted along it
# Assay: as above
# Settings: tags: N-Gal4 AD-HA kept; label: inside an RPR1-promoter hybrid RNA with tandem MS2 sites; ssRNA
# Procedure, shortened: as §1
row,Sequence,binding signal
1,GGCUAGAACUAGUGGAUCCCCCGGCGCCCGGCGGCUCGAGCCCGGGUAAGUGUAUAUAGUCUGCAUGCCGCCGGGCGCCAUGCCUGCAGGUCGACUCUAGAAAACAUG,4.31 log2 enrichment (interaction score)
2,GGCUAGAACUAGUGGAUCCCCCGGCGCCCGGCGGCUCGAGCCCGGGUAAGUGUAAAUAGUCUGCAUGCCGCCGGGCGCCAUGCCUGCAGGUCGACUCUAGAAAACAUG,5.21 log2 enrichment (interaction score)
3,GGCUAGAACUAGUGGAUCCCCCGGCGCCCGGCGGCUCGAGCCCGGGUAAGUGUACAUAGUCUGCAUGCCGCCGGGCGCCAUGCCUGCAGGUCGACUCUAGAAAACAUG,2.47 log2 enrichment (interaction score)

# Target: PUM1 PUF domain R5-KQL (Homo sapiens, UniProt Q14671 828-1176, C1007K;R1008Q;Q1011L)
# Sequence (Q14671 828-1176 C1007K/R1008Q/Q1011L): as the sequence (Q14671 828-1176 N971W/H972S/Q975S) above, with W144N, S145H, S148Q, C180K, R181Q, Q184L counted along it
# Assay: as above
# Settings: tags: N-Gal4 AD-HA kept; label: inside an RPR1-promoter hybrid RNA with tandem MS2 sites; ssRNA
# Procedure, shortened: as §1
row,Sequence,binding signal
1,GGCUAGAACUAGUGGAUCCCCCGGCGCCCGGCGGCUCGAGCCCGGGUAAGUGUUAAUAGUCUGCAUGCCGCCGGGCGCCAUGCCUGCAGGUCGACUCUAGAAAACAUG,3.92 log2 enrichment (interaction score)
2,GGCUAGAACUAGUGGAUCCCCCGGCGCCCGGCGGCUCGAGCCCGGGUAAGUGUCAAUAGUCUGCAUGCCGCCGGGCGCCAUGCCUGCAGGUCGACUCUAGAAAACAUG,5.23 log2 enrichment (interaction score)
3,GGCUAGAACUAGUGGAUCCCCCGGCGCCCGGCGGCUCGAGCCCGGGUAAGUGUAAAUAGUCUGCAUGCCGCCGGGCGCCAUGCCUGCAGGUCGACUCUAGAAAACAUG,1.4 log2 enrichment (interaction score)
